This is a sample that favours compounds with a hit; in the whole collection about 1.6% have one here.
RAD54 inh: blocks human RAD54 Holliday junction branch migration. FAM/BHQ fluorescence. 0.14% of 360,000 active. inhibition, % at 10.4 µM. Q92698. AID 602329;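 active = mean normalized replicate activity at least 40 and at least half of replicates scoring 40 or more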;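 note: 0% = median of neutral control wells and 100% = median of positive control wells; inhibitors cause a drop in the FAM fluorescence signal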
Target sequence (Q92698 whole entry, looked up): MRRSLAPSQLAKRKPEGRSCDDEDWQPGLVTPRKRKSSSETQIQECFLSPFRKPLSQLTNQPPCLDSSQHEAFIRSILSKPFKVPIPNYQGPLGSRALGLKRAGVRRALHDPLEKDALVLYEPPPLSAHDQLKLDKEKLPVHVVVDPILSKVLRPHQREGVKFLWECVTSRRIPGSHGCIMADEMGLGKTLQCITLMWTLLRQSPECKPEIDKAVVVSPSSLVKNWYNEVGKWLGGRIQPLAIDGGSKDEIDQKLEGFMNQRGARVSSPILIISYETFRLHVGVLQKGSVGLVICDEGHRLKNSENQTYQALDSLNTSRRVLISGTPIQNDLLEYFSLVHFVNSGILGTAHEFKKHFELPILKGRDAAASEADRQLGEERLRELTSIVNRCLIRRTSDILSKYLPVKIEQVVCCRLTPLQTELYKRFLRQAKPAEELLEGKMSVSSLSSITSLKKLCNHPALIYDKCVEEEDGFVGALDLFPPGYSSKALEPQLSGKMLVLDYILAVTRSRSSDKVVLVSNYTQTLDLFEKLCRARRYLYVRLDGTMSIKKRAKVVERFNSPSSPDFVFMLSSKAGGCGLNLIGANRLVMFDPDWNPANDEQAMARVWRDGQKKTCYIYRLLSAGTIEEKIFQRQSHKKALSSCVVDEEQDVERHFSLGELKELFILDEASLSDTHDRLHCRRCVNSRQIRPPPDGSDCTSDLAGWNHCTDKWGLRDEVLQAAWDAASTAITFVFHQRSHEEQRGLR
Vif imaging: blocks HIV Vif function. HEK293T cells, Vif self-association by quenched fluorescence, imaging, 24 h. AID 602346. inhibition, % at 7.49 µM. 0.35% of 340,000 active; in the data active = inhibition above about 50%, passing the limit was not always enough
ABCB6 inh 2: inhibitors of human ABC transporter ABCB6; Q9NP58; K562-ABCB6 porphyrin accumulation, flow cytometry, 1 h; stronger effect = lower value; fluorescence ratio to DMSO, % at 10 µM; 0.19% of 360,000 active; AID 602162;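 active = fluorescence ratio to DMSO below 75%, the collection mean minus 3 SD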;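 note: signal is porphyrin accumulated inside mitochondria; 100% equals median channel fluorescence of DMSO control wells; lower ratio means ABCB6 inhibition with less porphyrin fluorescence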
Myeloid diff MLP: promotes myeloid progenitor differentiation; ER-HoxA9 myeloid progenitors, lysozyme-GFP differentiation, flow cytometry; calls only at 10 µM; 1% of 360,000 active; AID 624256;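 active = normalized GFP-positive differentiation at or above the plate's own cutoff, the solvent-only control mean plus 3 SD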;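 note: cells exposed to compound for four days before flow analysis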
N-glyco inh: blocks N-linked glycosylation in D54 reporter cells; D54 ERlucT glycosylation luciferase reporter, 24 h; percent of 100 nM tunicamycin response; reporter increase, % at 12.5 µM; 0.23% of 360,000 active; AID 588692;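 active = mean luciferase reporter signal, scaled so untreated is 0 and the glycosylation-blocking control 100, at or above a set limit in every replicate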;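 note: luciferase carries N-glycosylation sites so blocking glycosylation raises the light; 0% = median of neutral control wells and 100% = median of 100 nM tunicamycin wells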
Myeloid diff: promotes myeloid progenitor differentiation; shares compounds with Myeloid diff MLP; ER-HoxA9 myeloid progenitors, GFP/Mac1 double-positive flow; calls only; 2% of 2,300 active; AID 651706;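 active = share of green or green-and-red cells above 9 and 9% in run 1 or 4 and 3% in run 2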
GFP autofluor: flagged as fluorescent in myeloid differentiation counter-screen; shares compounds with Myeloid diff MLP; ER-HoxA9 myeloid progenitors, no estrogen, GFP autofluorescence flow cytometry; vehicle wells 0%, positive control 100%; fluorescence response, % (test concentration not listed); 7.4% of 2,300 active;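 active = over 5% cells positive for green fluorescent reporter, or over 2% positive for both it and APC stain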;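 note: range taken on the double positive population between DMSO and positive control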
The depositor's hits bear a star; i = inactive; ? = inconclusive; · = not tested or not shown; + = active, no number.

SMILES	RAD54 inh	Vif imaging	ABCB6 inh 2	Myeloid diff MLP	N-glyco inh	Myeloid diff	GFP autofluor
COC(=O)c1c(NC(=O)CSc2nnnn2-c2ccccc2)sc2c1CCC(C(C)(C)C)C2 (stereo unspecified)	7	-2	102	i	-1	i	0
COc1ccc(N2C(=O)CN=C2Nc2nc(C)cc(C)n2)cc1OC	5	9	105	+	1	i	0
Cc1cccc2cc(COC(=O)c3ccccc3)c(=O)[nH]c12	-7	8	109	i	2	·	·
CCCN(C)C[C@@H]1OCCCC[C@@H](C)Oc2ccc(NS(=O)(=O)c3ccc(F)cc3)cc2C(=O)N([C@H](C)CO)C[C@@H]1C	-2	·	·	·	·	·	·
COc1ccccc1NC(=O)Nc1ccc2c(c1)C(=O)N(C)C[C@H](OC)[C@H](C)CN[C@H](C)CO2	9	·	·	·	·	·	·
COc1cc2c(cc1OC)C(c1cc3ccccc3oc1=O)=NC(C)(C)C2	-5	-1	90	i	-1	i	0
O=C(NCc1ccco1)c1ccc2c(=O)n(-c3ccccc3)c(=O)n(Cc3cccc(F)c3)c2c1	-2	15	95	+	-5	i	0
O=C(NCC[C@@H]1CC[C@@H](NS(=O)(=O)c2ccccc2)[C@H](CO)O1)c1ccc2c(c1)OCO2	-8	·	·	·	·	·	·
Cc1cc(C)cc(OCc2nc(-c3cccnc3)no2)c1	·	0	112	+	-1	i	0
COc1cc(OC)cc(-c2ncc3ccccn23)c1	-7	20	114	i	0	·	·
CC(=O)N1[C@H](CNC(=O)CN2CCOCC2)[C@@H](c2ccccc2)[C@@H]1CO	0	·	·	·	·	·	·
O=C(Cc1cccs1)Nc1cccc(-c2nnc(-c3ccco3)o2)c1	-6	-7	97	i	1	·	·
O=C(C[C@@H]1CC[C@H]2[C@@H](COC[C@H](O)CN2S(=O)(=O)c2cccc(Cl)c2)O1)Nc1ccccc1	0	·	·	·	·	·	·
COc1ccc(C=CC(=O)c2ccc3cc(OC)c(OC)cc3c2)cc1OC	-4	·	95	?	?	·	·
CCC(C)Nc1nc2c(C)cccn2c(=O)c1C=Nc1ccc(OC)cc1 (stereo unspecified)	·	4	95	i	0	·	·
C[C@@H]1CCCCO[C@@H](CN(C)CC2CCCCC2)[C@@H](C)CN([C@H](C)CO)C(=O)c2cc(NC(=O)Nc3ccc(F)cc3)ccc2O1	1	·	·	·	·	·	·
CC(C)(C)c1ccccc1NC(=O)c1cc(-c2ccncc2)nc2ccccc12	0	3	105	i	-1	i	0
Cc1ccc(S(=O)(=O)Nc2ccc3c(c2)C(=O)N([C@H](C)CO)C[C@@H](C)[C@@H](CN(C)C(=O)c2ccncc2)OCCCC[C@H](C)O3)cc1	5	·	·	·	·	·	·
CCC(=O)N[C@@H]1CC[C@H](CC(=O)NCc2ccc(OC)cc2)O[C@H]1CO	1	·	·	·	·	·	·
CN1C(=O)c2cc(NC(=O)Nc3cccc(Cl)c3)ccc2OC[C@H]2O[C@@H](CC(=O)O)CC[C@@H]21	-13	·	·	·	·	·	·
O=C(Cc1ccccc1)NN1C(=O)/C(=C/c2ccc(C(=O)O)cc2)SC1=S	·	-9	102	i	0	·	·
COCCNC(=O)C[C@@H]1C[C@H]2c3cc(NC(=O)c4cccnc4)ccc3O[C@H]2[C@H](CO)O1	4	·	·	·	·	·	·
COc1ccc(-n2c(SCC(=O)Nc3cc(C)on3)nc3ccccc3c2=O)cc1Cl	-7	2	102	i	-3	i	0
Cc1ccccc1OCc1nnc(SCCN2CCCC2)n1-c1ccccc1	·	-10	106	+	-5	i	0
Cc1ccc(Oc2ccc(Cl)cc2NC(=O)c2cnccn2)cc1	-1	7	98	+	0	i	0
SMILES	RAD54 inh	Vif imaging	ABCB6 inh 2	Myeloid diff MLP	N-glyco inh	Myeloid diff	GFP autofluor
CC1CCN(CC(=O)Nc2ccccc2C#N)CC1	0	5	99	+	-1	i	0
COc1ccc(C2N(c3ccc(C)cc3)CCN2c2ccc(C)cc2)cc1O	·	3	96	i	2	i	0
Cn1c(=O)cc(OCC(=O)NC2CCCCC2)c2ccccc21	-2	23	95	i	4	·	·
CC(C)CC(=O)c1c[nH]c(C(=O)NCCc2ccccn2)c1	3	-5	96	i	1	i	0
O=C(C[C@H]1CC[C@@H]2[C@H](COC[C@@H](O)CN2Cc2nccs2)O1)NCc1ccc(F)cc1	7	·	·	·	·	·	·
CC(=O)c1c(N2CCOCC2)[nH]c(-c2ccccc2)nc1=S	-3	-2	97	+	0	+	0
CCN1CCN(c2ccc(S(=O)(=O)N3CCCCC3)cc2NC(=O)/C=C/c2ccc(OC)c(OC)c2)CC1	6	?	99	i	-1	·	·
CN(C)S(=O)(=O)c1ccc(N2CCCC2)c(C(=O)Nc2ccc(C(N)=O)cc2)c1	·	·	92	i	1	·	·
CC(=O)NN1C(=O)c2ccc3c4c(ccc(c24)C1=O)C(=O)N(NC(C)=O)C3=O	2	-3	94	+	-16	i	0
C[C@H]1CN([C@@H](C)CO)C(=O)c2cccc(NS(=O)(=O)c3ccc(Cl)cc3)c2O[C@@H]1CN(C)Cc1ccncc1	-16	·	·	·	·	·	·
CCOC(=O)c1ccc(NC(=O)CN2CCc3ccccc3C2)cc1	-3	-3	92	i	2	i	2
COC(=O)[C@H]1[C@H](CO)[C@H]2Cn3c(ccc(-c4ccccc4)c3=O)[C@H]2N1CC1CCCCC1	-3	·	·	·	·	·	·
COc1ccc(N2CCN(c3ccc(N4C(=O)COCC4=O)cc3[N+](=O)[O-])CC2)cc1	4	-4	86	i	-5	i	0
CC(=O)n1cc(/C=N/NC(=O)c2ccccc2O)c2ccccc21	4	-20	98	i	1	·	·
Cc1nn(C)c(Sc2ccccc2N)c1[N+](=O)[O-]	1	-4	103	i	-6	i	1
COC(=O)c1ccc(NC(=O)C(=O)N2CCN(C(=S)Nc3ccc(C)cc3)CC2)cc1	·	0	90	i	-2	i	0
COc1ccccc1Cc1c(-c2cccc(Cl)c2)nc2ccc(Br)cn12	-6	·	105	+	-2	i	41*
Cn1c(=O)c2cc(NC(=S)NC3CC3)ccc2n1C/C=C/c1ccccc1	0	2	104	+	1	i	0
CC1=CC(C)(C)N(C(=O)CCl)c2ccccc21	·	·	98	i	2	·	·
Cc1ccc(C)n1NC(=O)c1cccs1	·	8	108	i	1	i	0
Cc1nnc(SC(C)C(=O)NC2CCCCC2)s1 (stereo unspecified)	-2	-2	97	i	-1	·	·
c1ccc(Nc2cccc3ccccc23)cc1	1	2	110	i	3	i	0
CC(O)C(=O)N/N=C/c1ccccc1C(=O)O (stereo unspecified)	2	2	97	i	1	i	0

High-throughput results as filed in PubChem BioAssay.
